# In the supplement of paper PMC10037445:
# Whole data set: some 2,900 compounds, median “IRF Lucia reporter activity, fold change vs agonist alone” near 0.9, cut for the highest 2% near 2.8. This is one part of a sample in which the highest values are shown more often than they occur.
# Legend:
# RAW-Dual [1] = test: IRF Lucia reporter activity, fold change vs agonist alone; cytotoxicity flag (confluency mask): not cytotoxic; higher = enhanced IRF activity
# In short: (§1)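 Library stock was pin-tooled at 50 nL into 384-well plates of RAW-Dual macrophages (50,000 cells/well, DMEM), followed 1 h later by a PRR agonist, and the cells were kept at 37 °C, 5% CO2. Supernatant collected after 20 hours was read for IRF by QuantiLuc luminescence and for NF-κB by QuantiBlue absorbance at 620 nm. Reporter activity is fold change over agonist-alone wells, and a well counted as cytotoxic when its IncuCyte confluency was below 70% of agonist controls in both mask sets.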
# RAW-Dual [2] = test: IRF Lucia reporter activity, fold change vs agonist alone; cytotoxicity flag (confluency mask): cytotoxic (confluency <70% of control); higher = enhanced IRF activity
# In short: as §1
# RAW-Dual [3] = test: IRF Lucia reporter activity, fold change vs agonist alone; higher = enhanced IRF activity; conditions: agonist: MPLA (TLR4) […]
# In short: as §1
# [4] = agonist: 3'3'-cGAMP (STING) 10 ug/mL
# [5] = library stock concentration (final ~1000-fold dilution): 10 mM, cytotoxicity flag (confluency mask): cytotoxic (confluency <70% of control)
# [6] = library stock concentration (final ~1000-fold dilution): 10 mM, cytotoxicity flag (confluency mask): not cytotoxic
structure (smiles),measurement,setting,value
CCC(=O)N1CCC(Nc2ncnc3c2CN(c2cnc(OC)c(C(F)(F)F)c2)CC3)C1 (configuration not stated) (library stock concentration (final ~1000-fold dilution): 10 mM),IRF Lucia reporter activity,RAW-Dual [1]; [4],0.908
same,IRF Lucia reporter activity,RAW-Dual [1]; agonist: LPS (TLR4) 0.1 ug/mL,0.847
CCC1(O)C(=O)OCc2c1cc1n(c2=O)Cc2cc3c(CN(C)C)c(O)ccc3nc2-1.Cl (configuration not stated) (library stock concentration (final ~1000-fold dilution): 10 mM),IRF Lucia reporter activity,RAW-Dual [2]; [4],2.13
same,IRF Lucia reporter activity,RAW-Dual [2]; agonist: LPS (TLR4) 0.1 ug/mL,2.49
CCC1(O)C(=O)OCc2c1cc1n(c2=O)Cc2cc3c(CN(C)C)c(O)ccc3nc2-1 (configuration not stated) (library stock concentration (final ~1000-fold dilution): 10 mM),IRF Lucia reporter activity,RAW-Dual [1]; [4],2.77
same,IRF Lucia reporter activity,RAW-Dual [1]; agonist: LPS (TLR4) 0.1 ug/mL,3.25
CCC1(O)C(=O)OCc2c1cc1n(c2=O)Cc2cc3cc(O)ccc3nc2-1 (configuration not stated),IRF Lucia reporter activity,RAW-Dual [3]; [5],2.58
same,IRF Lucia reporter activity,RAW-Dual [3]; [6],1.03
CCC1(O)C(=O)OCc2c1cc1n(c2=O)Cc2cc3cc(O)ccc3nc2-1 (configuration not stated) (library stock concentration (final ~1000-fold dilution): 10 mM),IRF Lucia reporter activity,RAW-Dual [1]; [4],0.975
same,IRF Lucia reporter activity,RAW-Dual [1]; agonist: LPS (TLR4) 0.1 ug/mL,0.604
same,IRF Lucia reporter activity,RAW-Dual [2]; [4],2.36
same,IRF Lucia reporter activity,RAW-Dual [2]; agonist: LPS (TLR4) 0.1 ug/mL,1.76
CCc1c2c(nc3ccc(O)cc13)-c1cc3c(c(=O)n1C2)COC(=O)C3(O)CC (configuration not stated),IRF Lucia reporter activity,RAW-Dual [3]; [6],1.65
CCc1c2c(nc3ccc(O)cc13)-c1cc3c(c(=O)n1C2)COC(=O)C3(O)CC (configuration not stated) (library stock concentration (final ~1000-fold dilution): 10 mM),IRF Lucia reporter activity,RAW-Dual [1]; [4],1.24
same,IRF Lucia reporter activity,RAW-Dual [1]; agonist: LPS (TLR4) 0.1 ug/mL,1.29
CCc1c2c(nc3ccc(OC(=O)N4CCC(N5CCCCC5)CC4)cc13)-c1cc3c(c(=O)n1C2)COC(=O)C3(O)CC.Cl.O.O.O (configuration not stated),IRF Lucia reporter activity,RAW-Dual [3]; [6],1.15
CCC1(O)C(=O)OCc2c1cc1n(c2=O)Cc2cc3c(CN(C)C)c(O)ccc3nc2-1.Cl (configuration not stated),IRF Lucia reporter activity,RAW-Dual [3]; [5],3.1
CCc1c2c(nc3ccc(OC(=O)N4CCC(N5CCCCC5)CC4)cc13)-c1cc3c(c(=O)n1C2)COC(=O)C3(O)CC.Cl.O.O.O (configuration not stated) (library stock concentration (final ~1000-fold dilution): 10 mM),IRF Lucia reporter activity,RAW-Dual [1]; [4],0.87
same,IRF Lucia reporter activity,RAW-Dual [1]; agonist: LPS (TLR4) 0.1 ug/mL,1.1
COc1ccc2cc1Oc1ccc(cc1)CC1c3cc(c(OC)cc3CCN1C)Oc1c(OC)c(OC)cc3c1C(C2)N(C)CC3 (configuration not stated) (library stock concentration (final ~1000-fold dilution): 10 mM),IRF Lucia reporter activity,RAW-Dual [1]; [4],1.01
same,IRF Lucia reporter activity,RAW-Dual [1]; agonist: LPS (TLR4) 0.1 ug/mL,0.352
COc1ccc2cc1Oc1ccc(cc1)CC1c3cc(c(OC)cc3CCN1C)Oc1c(OC)c(OC)cc3c1C(C2)N(C)CC3 (configuration not stated),IRF Lucia reporter activity,RAW-Dual [3]; [6],1.07
Cn1c(=O)cc(N2CCCC(N)C2)n(Cc2cc(F)ccc2C#N)c1=O.O=C(O)CCC(=O)O (configuration not stated) (library stock concentration (final ~1000-fold dilution): 10 mM),IRF Lucia reporter activity,RAW-Dual [1]; [4],1.04
same,IRF Lucia reporter activity,RAW-Dual [1]; agonist: LPS (TLR4) 0.1 ug/mL,1.26
Cn1c(=O)cc(N2CCCC(N)C2)n(Cc2cc(F)ccc2C#N)c1=O.O=C(O)CCC(=O)O (configuration not stated),IRF Lucia reporter activity,RAW-Dual [3]; [6],1.13
CCC(C)CC(C)CCCCCCCCC(=O)NC1CC(O)C(NCCN)NC(=O)C2C(O)CCN2C(=O)C(C(O)CCN)NC(=O)C(C(O)C(O)c2ccc(O)cc2)NC(=O)C2CC(O)CN2C(=O)C(C(C)O)NC1=O (configuration not stated) (library stock concentration (final ~1000-fold dilution): 10 mM water),IRF Lucia reporter activity,RAW-Dual [1]; [4],0.923
same,IRF Lucia reporter activity,RAW-Dual [1]; agonist: LPS (TLR4) 0.1 ug/mL,0.909
CCC(C)CC(C)CCCCCCCCC(=O)NC1CC(O)C(NCCN)NC(=O)C2C(O)CCN2C(=O)C(C(O)CCN)NC(=O)C(C(O)C(O)c2ccc(O)cc2)NC(=O)C2CC(O)CN2C(=O)C(C(C)O)NC1=O (configuration not stated),IRF Lucia reporter activity,"RAW-Dual [3]; library stock concentration (final ~1000-fold dilution): 10 mM water, cytotoxicity flag (confluency mask): not cytotoxic",1.21
Cn1cnc2c(F)c(Nc3ccc(Br)cc3F)c(C(=O)NOCCO)cc21 (library stock concentration (final ~1000-fold dilution): 10 mM),IRF Lucia reporter activity,RAW-Dual [1]; [4],0.728
same,IRF Lucia reporter activity,RAW-Dual [1]; agonist: LPS (TLR4) 0.1 ug/mL,2.67
Cn1cnc2c(F)c(Nc3ccc(Br)cc3Cl)c(C(=O)NOCCO)cc21,IRF Lucia reporter activity,RAW-Dual [3]; [6],2.77
Cn1cnc2c(F)c(Nc3ccc(Br)cc3F)c(C(=O)NOCCO)cc21,IRF Lucia reporter activity,RAW-Dual [3]; [6],2.67
Cn1cnc2c(F)c(Nc3ccc(Br)cc3Cl)c(C(=O)NOCCO)cc21 (library stock concentration (final ~1000-fold dilution): 10 mM),IRF Lucia reporter activity,RAW-Dual [1]; [4],0.69
same,IRF Lucia reporter activity,RAW-Dual [1]; agonist: LPS (TLR4) 0.1 ug/mL,3.1
COCCOc1nc(N)c2[nH]c(=O)n(Cc3ccc(C(=O)O)cc3)c2n1 (library stock concentration (final ~1000-fold dilution): 10 mM),IRF Lucia reporter activity,RAW-Dual [1]; [4],1.54
same,IRF Lucia reporter activity,RAW-Dual [1]; agonist: LPS (TLR4) 0.1 ug/mL,1.06
COC(C(=O)N1Cc2[nH]nc(NC(=O)c3ccc(N4CCN(C)CC4)cc3)c2C1)c1ccccc1 (configuration not stated) (library stock concentration (final ~1000-fold dilution): 10 mM),IRF Lucia reporter activity,RAW-Dual [1]; [4],0.149
same,IRF Lucia reporter activity,RAW-Dual [1]; agonist: LPS (TLR4) 0.1 ug/mL,0.162
COC(C(=O)N1Cc2[nH]nc(NC(=O)c3ccc(N4CCN(C)CC4)cc3)c2C1)c1ccccc1 (configuration not stated),IRF Lucia reporter activity,RAW-Dual [3]; [6],0.147
Cn1cncc1C(N)(c1ccc(Cl)cc1)c1ccc2c(c1)c(-c1cccc(Cl)c1)cc(=O)n2C (configuration not stated) (library stock concentration (final ~1000-fold dilution): 10 mM),IRF Lucia reporter activity,RAW-Dual [2]; [4],0.374
same,IRF Lucia reporter activity,RAW-Dual [2]; agonist: LPS (TLR4) 0.1 ug/mL,0.641
Cn1cncc1C(N)(c1ccc(Cl)cc1)c1ccc2c(c1)c(-c1cccc(Cl)c1)cc(=O)n2C (configuration not stated),IRF Lucia reporter activity,RAW-Dual [3]; [5],0.481
